Assays:
Conditions in all cases: concentration: 1 μM, replicates: in singlicate; n = 1
EPHA3 = system: EPHA3
EPHA4 = system: EPHA4
EPHA5 = system: EPHA5
EPHA6 = system: EPHA6
EPHA7 = system: EPHA7
EPHA8 = system: EPHA8
EPHB1 = system: EPHB1
EPHB2 = system: EPHB2
EPHB3 = system: EPHB3
EPHB4 = system: EPHB4
EPHB6 = system: EPHB6
ERBB2 = system: ERBB2
ERBB3 = system: ERBB3
ERBB4 = system: ERBB4
ERK1 = system: T1, ERK1
T1 construct: gene MAPK3

ERK2 = system: T2, ERK2
T2 construct: gene MAPK1

ERK3 = system: T3, ERK3
T3 construct: gene MAPK6

ERK4 = system: T4, ERK4
T4 construct: gene MAPK4

ERK5 = system: T5, ERK5
T5 construct: gene MAPK7

ERK8 = system: T6, ERK8
T6 construct: gene MAPK15
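Note: KINOMEscan kinase panel screen.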

| SMILES | %Inh (EPHA3) [%] | %Inh (EPHA4) [%] | %Inh (EPHA5) [%] | %Inh (EPHA6) [%] | %Inh (EPHA7) [%] | %Inh (EPHA8) [%] | %Inh (EPHB1) [%] | %Inh (EPHB2) [%] | %Inh (EPHB3) [%] | %Inh (EPHB4) [%] | %Inh (EPHB6) [%] | %Inh (ERBB2) [%] | %Inh (ERBB3) [%] | %Inh (ERBB4) [%] | %Inh (ERK1) [%] | %Inh (ERK2) [%] | %Inh (ERK3) [%] | %Inh (ERK4) [%] | %Inh (ERK5) [%] | %Inh (ERK8) [%] |
| --- | --- | --- | --- | --- | --- | --- | --- | --- | --- | --- | --- | --- | --- | --- | --- | --- | --- | --- | --- | --- |
| Fc1ccc(-c2ncn(CCCN3CCOCC3)c2-c2cccnc2)cc1 [SB-211743] | 1 | 0 | 11 | 0 | 0 | 3 | 20 | 0 | 0 | 0 | 0 | 0 | 0 | 0 | 0 | 8 | 0 | 0 | 0 | 29 |
| NCC(NC(=O)c1cc(-c2cn[nH]c2)c(-c2ccnc3[nH]ccc23)s1)c1ccccc1.O=C(O)C(F)(F)F.O=C(O)C(F)(F)F (centres unmarked) [GSK1325775] | 31 | 0 | 0 | 0 | 0 | 7 | 13 | 0 | 1 | 0 | 12 | 32 | 0 | 10 | 0 | 0 | 20 | 9 | 0 | 51 |
| C[C@@H](Oc1cc(-n2cnc3ccc(NC(=O)NC(C)(C)C)cc32)sc1C(N)=O)c1ccccc1Cl [GSK346294] | 26 | 3 | 0 | 5 | 17 | 27 | 14 | 15 | 18 | 7 | 21 | 15 | 22 | 0 | 0 | 0 | 7 | 19 | 0 | 0 |
| O=C(Nc1n[nH]c2cc(-c3cccc(F)c3)ccc12)C1CC1 [SB-735464] | 17 | 24 | 0 | 14 | 14 | 13 | 0 | 0 | 20 | 21 | 14 | 21 | 0 | 7 | 0 | 0 | 0 | 0 | 8 | 32 |
| O=C(NCCCN1CCOCC1)c1cccc(Nc2nccc(Nc3ccc(Oc4ccccc4)cc3)n2)c1 [GW663929] | 25 | 3 | 0 | 3 | 0 | 0 | 1 | 0 | 2 | 14 | 55 | 38 | 99.3 | 79 | 0 | 0 | 0 | 34 | 27 | 0 |
| CCCCCc1nc2c(N)ncnc2n1CCCCC [SKF-97255] | 0 | 10 | 0 | 5 | 0 | 0 | 5 | 0 | 5 | 0 | 6 | 4 | 0 | 0 | 0 | 0 | 0 | 0 | 0 | 29 |
| O=c1cc(N2CCOCC2)nc2n(Cc3cccc(C(F)(F)F)c3)ccn12 [GSK2297543] | 0 | 6 | 0 | 0 | 0 | 2 | 24 | 0 | 3 | 7 | 0 | 16 | 0 | 5 | 0 | 0 | 0 | 12 | 0 | 0 |
